# HPGD inh: blocks human HPGD enzyme activity. P15428. purified HPGD, NADH fluorescence kinetic, PGE2 substrate. Potency, µM, for the others: top-dose activity change, negative = inhibition, most hits filed as inhibitors. actives 4.3% (n = 150,000); active = well fitted inhibition curve with a large enough effect, not every such curve was filed as active; inconclusive = small, poorly fitted or top-dose-only effect, or another doubt; inactive = no such curve, though single readings can be large or run the other way; note: potency is the fitted concentration of half-maximal effect; % is set by controls: 0 for no effect and ±100 for the full control effect
# Target sequence (P15428 whole entry, looked up): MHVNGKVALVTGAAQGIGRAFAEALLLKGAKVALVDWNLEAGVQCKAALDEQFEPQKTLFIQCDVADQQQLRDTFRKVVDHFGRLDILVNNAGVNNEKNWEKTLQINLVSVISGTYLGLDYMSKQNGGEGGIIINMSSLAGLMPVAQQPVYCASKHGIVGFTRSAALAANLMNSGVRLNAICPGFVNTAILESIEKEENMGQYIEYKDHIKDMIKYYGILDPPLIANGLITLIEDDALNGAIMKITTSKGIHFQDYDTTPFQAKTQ
#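 NADH formation kinetics: reaction with 30 uM PGE2 and 1 mM NAD+ (final), 20 nM enzyme, Tris-HCl pH 8 with Tween 20, after 15 min compound preincubation at room temperature. Fluorescence change, last versus first of five reads.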
# HTT ATP protect: protects HTT-Q103 PC12 cells, measured by ATP. PC12 HTT-Q103 induced, cytoprotection, ATP luminescence, 40 h. Potency, µM (doses to about 56.4 µM), inactives show cytoprotection (ATP increase), most hits filed as activators. actives 0.14% (n = 230,000). AID 1471; note: potency is the fitted concentration of half-maximal effect; % of control where 0% means no effect; nearly all actives have a fitted effect of over 45% in size
#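 Rat PC12, Q103 Htt exon1-GFP fusion, ecdysone promoter; tebufenozide inducer 100 nM final; compound titration; qHTS, 1500 cells/well; ATPlite luminescent read.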
# PNC inhibitor: inhibitors of perinucleolar compartment assembly. PC3M PTB-GFP, PNC prevalence imaging, 16 h; hits give low values. actives 3.1% (n = 140,000). activity change (PNC), negative = inhibition, % at 10 µM. AID 2417;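 active = readout at or below -70, meaning at least 70% loss of cells showing the perinucleolar compartment, a nuclear body marking cancer cells; inconclusive = readout between -30 and a set limit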;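 note: plate controls were DMSO wells for no effect and camptothecin positive control wells for full effect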
#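 PC3M cells stably expressing PTB-GFP, 750–1000 cells/well, treated 16 h at 37 °C with compound (23 nl of library stock), in duplicate. After paraformaldehyde fixation and Hoechst stain, imaged at 20x; PNC prevalence scored by image analysis.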
# HTT aggregate: inhibitors of mutant huntingtin aggregate formation in PC12 cells; PC12 HttQ103-GFP aggregates, Acumen cytometry, 40 h; AID 1688; Potency, µM (titrated, usually from 46.1 µM), for inactives: top-dose activity change, negative = inhibition, actives largely listed as inhibitors; actives 1.1% (n = 220,000); note: potency is the fitted concentration of half-maximal effect; % is set by controls: 0 for no effect and ±100 for the full control effect; nearly all actives have a fitted effect of over 60% in size
#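 PC12 cells stably carrying ecdysone-inducible HTT exon 1 Q103–GFP were induced with tebufenozide (100 nM final) and treated with library compounds in titration. GFP aggregates in lysates were counted by laser scanning cytometry.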
# GoLoco inh red: inhibitors of human Gai1-RGS12 GoLoco interaction (red fluorophore); P63096; Gai1:RGS12 GoLoco peptide FP, rhodamine, 10 min; Potency, µM (doses to about 61.6 µM), without a hit: top-dose activity, negative = inhibition, most hits filed as inhibitors; actives 0.44% (n = 230,000); AID 880; active = well fitted inhibition curve with a large enough effect, not every such curve was filed as active; inactive = no such curve, though single readings can be large or run the other way; note: potency is the fitted concentration of half-maximal effect; % is set by controls: 0 for no effect and ±100 for the full control effect; nearly all actives have a fitted effect of over 30% in size
# Target sequence (P63096 whole entry, looked up): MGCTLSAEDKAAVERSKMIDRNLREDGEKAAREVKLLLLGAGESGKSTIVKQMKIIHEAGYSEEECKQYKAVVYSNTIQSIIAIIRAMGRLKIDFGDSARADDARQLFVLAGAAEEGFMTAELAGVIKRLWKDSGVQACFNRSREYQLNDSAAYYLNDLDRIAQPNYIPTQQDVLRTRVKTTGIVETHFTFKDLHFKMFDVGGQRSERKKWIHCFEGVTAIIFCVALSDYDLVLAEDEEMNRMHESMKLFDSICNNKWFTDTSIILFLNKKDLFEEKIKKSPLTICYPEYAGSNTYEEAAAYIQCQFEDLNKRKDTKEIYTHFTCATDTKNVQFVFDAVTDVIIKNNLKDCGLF
# ALDH1A1 inh: blocks purified human ALDH1A1 activity; P00352; Potency, µM (titrated, usually from 75.3 µM), without a hit: top-dose activity, negative = inhibition, hits mostly inhibitors; Purified ALDH1A1, NADH fluorescence, propionaldehyde substrate; actives 7.3% (n = 220,000); active = well fitted inhibition curve with a large enough effect, not every such curve was filed as active; inconclusive = small, poorly fitted or top-dose-only effect, or another doubt; inactive = no such curve, though single readings can be large or run the other way;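 note: potency is the fitted concentration of half-maximal effect; plate controls were no enzyme wells and a reference inhibitor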
# * marks the source's active call; other numbers are inactive results; ? = inconclusive; nt = no result shown; [ ] = remark or other dose. Rows were chosen to be rich in hits. Some 11% of all compounds tested hit in one or more screens of this group. Unless noted, calls come from the whole dose curve; as a rule, active = well fitted curve in the direction sought with a large enough effect; inconclusive = small, poorly fitted or top-dose-only effect, or another doubt; inactive = no such curve, though single readings can be large; an effect the other way counts as inactive or inconclusive.
SMILES,HPGD inh,HTT ATP protect,PNC inhibitor,HTT aggregate,GoLoco inh red,ALDH1A1 inh
CC(=O)NCCNc1nc(-c2ccc(C(=O)N(C)C)cc2)nc2ccccc12,nt,-38%,nt,nt,3%,17%
NC(=O)c1ccsc1N,nt,3%[10 µM],nt,-12%[9.22 µM],20µM*,?
CCOc1ccccc1OCC(=O)NCc1ccco1,-20%,-7%,16,?,2%,?
O=C(NN1C(=O)/C(=C/C=C/c2ccccc2)SC1=S)c1ccncc1,nt,?,nt,-11%,104%,4.5µM*
Cn1cnnc1SCC(=O)Nc1sc2c(c1C#N)CCCCC2,-13%,16%[10 µM],?,6%,42%,7.1µM*
O=C(Cc1ccccc1)NC(NCCc1ccccc1)C(Cl)(Cl)Cl (stereo not given),-21%,-17%,50,-24%,9%,-1%
COc1ccc(CCNC(=O)CCCn2c(SCC(N)=O)nc3cc4c(cc3c2=O)OCO4)cc1OC,nt,-25%[10 µM],nt,27%,-14%,-9%
CC(C)(C)C(=O)Nc1ccc(C(=O)N/N=C/c2ccccc2OC(=O)c2ccccc2)cc1,-8%,-102%,116,11µM*,6%,8%
Cc1cn([C@H]2C=C[C@H](CO)O2)c(=O)[nH]c1=O,nt,1%[1.9 µM],nt,nt,nt,nt
CC1(C(=O)CSc2nc3ccccc3[nH]2)CCC(=O)O1 (stereo not given),-10%,-13%[10 µM],-100*,-4%,-5%,-1%
CN(c1cccc(Cl)c1)S(=O)(=O)c1cccc(C(=O)Nc2ccc3c(c2)CCC3)c1,-20%,-7%[10 µM],?,-6%,2%,11µM*
NC1=NC(=O)C(CC(=O)Nc2ccc3c(c2)OCO3)S1 (stereo not given),nt,-12%,nt,0%[9.22 µM],54%,-2%
Cc1ccc(Cn2c(Cc3ccccc3)nc3ccccc32)cc1,-6%,-6%,?,?,8%,4%
Nc1ccccc1C(=O)N(Cc1ccccc1)Cc1ccccc1,-20%,0%[10 µM],-100*,5%,0%,0%
O=C(/C=C/c1ccc(O)c(O)c1)O[C@H](Cc1ccc(O)c(O)c1)C(=O)O,nt,26%[10 µM],nt,-41%[9.22 µM],16µM*,nt
COC(=O)C1=C(C(=O)OC)[C@@H]2Nc3ccccc3[C@@]23C[C@@H](C(=O)OC)N(S(=O)(=O)c2ccc4c(c2)OCCN4C)C3=N1,-2%,-30%[10 µM],nt,nt,-6%[14.2 µM],3%[13.5 µM]
Cc1cccc(N2CCN(Cc3ccoc3)CC2)c1C,14µM*,-11%,3,3%[9.22 µM],5%,25µM*
FB(F)F,5%,-6%,nt,nt,5%,1%
CC(C)C(N)C(=O)NC(Cc1c[nH]c2ccccc12)C(=O)O (stereo not given),-2%,nt,nt,nt,0%,-2%
N[C@H](Cc1cccc(-c2ccccc2CP(=O)(O)O)c1)C(=O)O,nt,-20%[1.9 µM],nt,nt,nt,nt
CC(=O)O[C@]1(C)CC[C@]23CC1C(C)(C)C2CC[C@@H]3C (stereo not given in full),-2%,nt,nt,nt,5%,-5%
COc1ccc(NC(=O)c2cc(C(C)C)on2)cc1OC,-14%,-4%,3,-3%,3%,?
Cc1cc(/C=C2\NC(=O)NC2=O)c(C)n1-c1cccnc1,nt,-14%[10 µM],nt,12%[9.22 µM],-6%,nt
O=C(c1cc(Br)ccc1Cl)N1CCCC1,nt,-9%,nt,15%,5%,-2%
CCN(CC)C(=O)CSCc1cnn(-c2ccccc2)c1-n1cccc1,-12%,-20%[10 µM],?,?,9%,28µM*
SMILES,HPGD inh,HTT ATP protect,PNC inhibitor,HTT aggregate,GoLoco inh red,ALDH1A1 inh
Cc1ccc(C(=O)NNC(=O)Cn2nnc3ccccc32)cc1,nt,10%[10 µM],nt,11%[9.22 µM],1%,nt
S=C(NCC1CCCO1)Nc1ccc(Cl)cc1 (stereo not given),-26%,16%[0.074 µM],27,-12%,9%,-15%
Cn1nnnc1SCC(=O)Nc1ccccc1Cl,-6%,17%,34,2%,-1%,9%
O=C(C1CCN(S(=O)(=O)N2CCC3(CC2)OCCO3)CC1)N1CCCCC1,16µM*,nt,6,5%,3%,2%
CCOc1ccc(NC(=O)C2CCN(C(=O)NCc3ccccc3)CC2)cc1,-7%,-1%,?,-2%,1%,10%
S=c1[nH]nc(-c2ccccc2Cl)n1CC1CCCO1 (stereo not given),-27%,8%,?,23%,-10%,14µM*
Cn1c(-c2cnn(-c3ccccc3)c2-n2cccc2)n[nH]c1=S,nt,-19%,nt,-3%,13%,22µM*
C/C(=C(/CCOC(=O)C(C)C)SS/C(CCOC(=O)C(C)C)=C(\C)N(C=O)Cc1cnc(C)nc1N)N(C=O)Cc1cnc(C)nc1N,nt,-2%,nt,11%,nt,nt
COc1ccc(CC(NC(C)=O)C(=O)NC2CCN(c3nnnn3-c3ccccc3)CC2)cc1 (stereo not given),-8%,-16%[10 µM],-10,18%,-5%,2.5µM*
Cc1ccc(C)c(/C(O)=C2/C(=O)C(=O)N(CCN3CCOCC3)C2c2ccco2)c1 (stereo not given),?,9%[10 µM],-29,-6%,68%,10µM*
Cc1ccc(/C=C/C2=C[C@]3(C)C[C@]2(C)[C@H](c2ccc(C)cc2)CC3=O)cc1,-5%,9%,nt,nt,-1%,?
Cc1c(C(=O)O)sc2nc(CSc3nnc(-c4ccc(F)cc4)n3C)[nH]c(=O)c12,nt,-12%,nt,-9%,18%,19µM*
O=C(C1=C[C@@H](C2CC2)C[C@@H](OCCCCO)O1)N1CCN(Cc2ccc3c(c2)OCO3)CC1,nt,-8%[10 µM],nt,6%[9.22 µM],-6%,?
CN(C)C(=O)c1ccc(-c2cncnc2Nc2ccc(F)cc2)cc1,nt,-24%,nt,nt,-2%,11µM*
O=C(CCc1nc2ccccc2c(=O)[nH]1)OCC(=O)N1CCN(S(=O)(=O)c2ccccc2)CC1,3%,-11%,42,-5%,-5%,-3%
CC(=O)NCc1c(I)c(NC(C)=O)c(I)c(C(=O)O)c1I,-8%,?,nt,-10%,4%,-8%
O=C1C=CC2=C3c4cc(O)c(O)cc4C[C@]3(O)COC2=C1,16µM*,?,nt,nt,0.25µM*,5%
Cn1ncc([N+](=O)[O-])c1C(=O)Nc1ccc(-c2nc3ccccc3[nH]2)cc1,-5%,0%[10 µM],28,-22%,3%,-2%
